Here are results for 16 compounds from ChEMBL document CHEMBL5598561, “ASAP - In vitro binding kinetics” (2024).

The target of this assay is Nonstructural protein 3 (Zika virus) (UniProt A0A024AXB9).
Chain of Nonstructural protein 3 (Zika virus) (A0A024AXB9 as listed by the source): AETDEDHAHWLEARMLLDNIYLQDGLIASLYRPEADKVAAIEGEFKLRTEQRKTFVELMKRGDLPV

Regarding `CCc1nc2c(C(=O)Nc3ccc4c(c3)CNC4)cc(Br)cc2[nH]1`, the pKD (in general, the KD on a negative log10 scale, so that one unit is a factor of ten) by setting is: (PRVABC59, Concentration 10.0 uM, Immobilization level 10000.0 pg/mm2, Rmax 30.0 pg/mm2, ka 310193.647 M-1s-1, kd 0.373 1/s) 5.92; (PRVABC59, Concentration 10.0 uM, Immobilization level 12000.0 pg/mm2, Rmax 36.0 pg/mm2, ka 171120.142 M-1s-1, kd 0.256 1/s) 5.83; (PRVABC59, Concentration 10.0 uM, Immobilization level 13000.0 pg/mm2, Rmax 31.0 pg/mm2, ka 250565.843 M-1s-1, kd 0.327 1/s) 5.88.

Consider `O=C(Nc1cc(Cl)cc(C(=O)Nc2ccc3c(c2)CNC3)c1)OCc1ccccc1`, for which the negative logarithm of the KD (pKD) is, setting by setting: (PRVABC59, Concentration 1.0 uM, Immobilization level 3900.0 pg/mm2, Rmax 38.0 pg/mm2, ka 196121.646 M-1s-1, kd 0.113 1/s) 6.24; (PRVABC59, Concentration 1.0 uM, Immobilization level 4900.0 pg/mm2, Rmax 45.0 pg/mm2, ka 144681.299 M-1s-1, kd 0.064 1/s) 6.35; (PRVABC59, Concentration 1.0 uM, Immobilization level 4900.0 pg/mm2, Rmax 45.0 pg/mm2, ka 172692.705 M-1s-1, kd 0.081 1/s) 6.33; (PRVABC59, Concentration 1.0 uM, Immobilization level 5500.0 pg/mm2, Rmax 49.0 pg/mm2, ka 194075.024 M-1s-1, kd 0.087 1/s) 6.35; (PRVABC59, Concentration 1.0 uM, Immobilization level 5500.0 pg/mm2, Rmax 54.0 pg/mm2, ka 112858.156 M-1s-1, kd 0.052 1/s) 6.33; (PRVABC59, Concentration 10.0 uM, Immobilization level 3900.0 pg/mm2, Rmax 44.0 pg/mm2, ka 164681.147 M-1s-1, kd 0.126 1/s) 6.12.

Take `N#C[C@H](Nc1ccc2c(c1)CNC2)c1cc(Cl)cc(C2CC2)c1`: the pKD (PRVABC59, Concentration 10.0 uM, Immobilization level 10000.0 pg/mm2, Rmax 28.0 pg/mm2, ka 179746.524 M-1s-1, kd 1.36 1/s) amounted to 5.12; the pKD (PRVABC59, Concentration 10.0 uM, Immobilization level 12000.0 pg/mm2, Rmax 42.0 pg/mm2, ka 91353.604 M-1s-1, kd 0.386 1/s) is 5.37; the pKD (PRVABC59, Concentration 10.0 uM, Immobilization level 13000.0 pg/mm2, Rmax 52.0 pg/mm2, ka 98756.182 M-1s-1, kd 0.944 1/s) was 5.02.

For `CNC(=O)[C@H](Nc1ccc2c(c1)CNC2)c1cc(Cl)cc(C2CC2)c1`, the negative-log KD (pKD) (PRVABC59, Concentration 10.0 uM, Immobilization level 10000.0 pg/mm2, Rmax 21.0 pg/mm2, ka 735105.2 M-1s-1, kd 0.212 1/s) was 6.54; the negative-log KD (pKD) (PRVABC59, Concentration 10.0 uM, Immobilization level 12000.0 pg/mm2, Rmax 44.0 pg/mm2, ka 423211.762 M-1s-1, kd 0.126 1/s) stood at 6.53; the pKD (PRVABC59, Concentration 10.0 uM, Immobilization level 13000.0 pg/mm2, Rmax 34.0 pg/mm2, ka 634638.949 M-1s-1, kd 0.171 1/s) turned out to be 6.57.

Take `COCCNC(=O)[C@H](Nc1ccc2c(c1)CNC2)c1cc(Cl)cc(C2CC2)c1`: the pKD turned out to be 6.83 (PRVABC59, Concentration 10.0 uM, Immobilization level 10000.0 pg/mm2, Rmax 39.0 pg/mm2, ka 617826.514 M-1s-1, kd 0.092 1/s); 6.7 (PRVABC59, Concentration 10.0 uM, Immobilization level 12000.0 pg/mm2, Rmax 47.0 pg/mm2, ka 381252.779 M-1s-1, kd 0.077 1/s); 6.7 (PRVABC59, Concentration 10.0 uM, Immobilization level 13000.0 pg/mm2, Rmax 46.0 pg/mm2, ka 474021.576 M-1s-1, kd 0.094 1/s).

Regarding `Nc1cc(Cl)cc(C(=O)Nc2ccc3c(c2)CNC3)c1N`, the negative-log KD (pKD) reads like this: (PRVABC59, Concentration 10.0 uM, Immobilization level 10000.0 pg/mm2, Rmax 26.0 pg/mm2, ka 624754.243 M-1s-1, kd 0.161 1/s) 6.59; (PRVABC59, Concentration 10.0 uM, Immobilization level 12000.0 pg/mm2, Rmax 44.0 pg/mm2, ka 261141.936 M-1s-1, kd 1.029 1/s) 5.4; (PRVABC59, Concentration 10.0 uM, Immobilization level 13000.0 pg/mm2, Rmax 23.0 pg/mm2, ka 816818.479 M-1s-1, kd 0.326 1/s) 6.4.

As to `O=C(Nc1ccc2c(c1)CNC2)c1cc(Br)cc2c1OCO2`, the negative logarithm of the KD (pKD) is 5.04 (PRVABC59, Concentration 10.0 uM, Immobilization level 10000.0 pg/mm2, Rmax 23.0 pg/mm2, ka 221801.012 M-1s-1, kd 2.02 1/s); 5 (PRVABC59, Concentration 10.0 uM, Immobilization level 12000.0 pg/mm2, Rmax 42.0 pg/mm2, ka 116147.62 M-1s-1, kd 1.164 1/s); 4.99 (PRVABC59, Concentration 10.0 uM, Immobilization level 13000.0 pg/mm2, Rmax 30.0 pg/mm2, ka 164731.302 M-1s-1, kd 1.67 1/s).

Regarding `Cc1cc(NC(=O)c2cc(Cl)cc3[nH]ncc23)ccc1N1CCNCC1`, the negative logarithm of the KD (pKD) reads like this: (PRVABC59, Concentration 10.0 uM, Immobilization level 10000.0 pg/mm2, Rmax 68.0 pg/mm2, ka 142841.774 M-1s-1) 4.45; (PRVABC59, Concentration 10.0 uM, Immobilization level 12000.0 pg/mm2, Rmax 26.0 pg/mm2, ka 204393.234 M-1s-1, kd 2.532 1/s) 4.91; (PRVABC59, Concentration 10.0 uM, Immobilization level 13000.0 pg/mm2, Rmax 38.0 pg/mm2, ka 209487.853 M-1s-1, kd 3.706 1/s) 4.75.

In the case of `O=C(Nc1ccc2c(c1)[C@H]1CC[C@H]2N1)c1cc(Cl)cc2[nH]ncc12`, the pKD runs as follows: (PRVABC59, Concentration 10.0 uM, Immobilization level 3900.0 pg/mm2, Rmax 29.0 pg/mm2, ka 207440.056 M-1s-1, kd 1.881 1/s) 5.04; (PRVABC59, Concentration 10.0 uM, Immobilization level 4900.0 pg/mm2, Rmax 21.0 pg/mm2, ka 356637.156 M-1s-1, kd 1.239 1/s) 5.46; (PRVABC59, Concentration 10.0 uM, Immobilization level 5500.0 pg/mm2, Rmax 38.0 pg/mm2, ka 209576.876 M-1s-1, kd 1.619 1/s) 5.11; (PRVABC59, Concentration 10.0 uM, Immobilization level 10000.0 pg/mm2, Rmax 35.0 pg/mm2, ka 240196.621 M-1s-1, kd 1.957 1/s) 5.09; (PRVABC59, Concentration 10.0 uM, Immobilization level 12000.0 pg/mm2, Rmax 27.0 pg/mm2, ka 216801.208 M-1s-1, kd 1.112 1/s) 5.29; (PRVABC59, Concentration 10.0 uM, Immobilization level 13000.0 pg/mm2, Rmax 42.0 pg/mm2, ka 287948.566 M-1s-1, kd 1.743 1/s) 5.22.

Regarding `O=C(Nc1ccc2c(c1)CNC2)c1cc(F)cc2[nH]nnc12`, the pKD is 5.35 (PRVABC59, Concentration 10.0 uM, Immobilization level 10000.0 pg/mm2, Rmax 22.0 pg/mm2, ka 162374.237 M-1s-1, kd 0.724 1/s); 4.9 (PRVABC59, Concentration 10.0 uM, Immobilization level 12000.0 pg/mm2, Rmax 50.0 pg/mm2, ka 32556.979 M-1s-1, kd 0.41 1/s); 5 (PRVABC59, Concentration 10.0 uM, Immobilization level 13000.0 pg/mm2, Rmax 48.0 pg/mm2, ka 67317.145 M-1s-1, kd 0.674 1/s).

Turning to `O=C(Nc1ccc2c(c1)CNC2)c1cc(Cl)cc2c1CCC2`, the pKD came to 5.36 (PRVABC59, Concentration 10.0 uM, Immobilization level 10000.0 pg/mm2, Rmax 25.0 pg/mm2, ka 106816.236 M-1s-1, kd 0.472 1/s); 5.14 (PRVABC59, Concentration 10.0 uM, Immobilization level 12000.0 pg/mm2, Rmax 64.0 pg/mm2, ka 30866.003 M-1s-1, kd 0.225 1/s); 5.32 (PRVABC59, Concentration 10.0 uM, Immobilization level 13000.0 pg/mm2, Rmax 31.0 pg/mm2, ka 79832.742 M-1s-1, kd 0.384 1/s).

For `O=C(Nc1ccc2c(n1)CNC2)c1cc(Cl)cc2[nH]ncc12`, the pKD (PRVABC59, Concentration 10.0 uM, Immobilization level 3900.0 pg/mm2, Rmax 29.0 pg/mm2, ka 330423.124 M-1s-1, kd 0.318 1/s) came out at 6.02; the pKD (PRVABC59, Concentration 10.0 uM, Immobilization level 4900.0 pg/mm2, Rmax 43.0 pg/mm2, ka 188485.066 M-1s-1, kd 0.307 1/s) came out at 5.79; the pKD (PRVABC59, Concentration 10.0 uM, Immobilization level 5500.0 pg/mm2, Rmax 45.0 pg/mm2, ka 189855.655 M-1s-1, kd 0.314 1/s) worked out at 5.78; the pKD (PRVABC59, Concentration 10.0 uM, Immobilization level 10000.0 pg/mm2, Rmax 55.0 pg/mm2, ka 105317.175 M-1s-1, kd 0.527 1/s) is 5.3; the negative-log KD (pKD) (PRVABC59, Concentration 10.0 uM, Immobilization level 12000.0 pg/mm2, Rmax 96.0 pg/mm2, ka 37343.204 M-1s-1, kd 0.288 1/s) is 5.11; the pKD (PRVABC59, Concentration 10.0 uM, Immobilization level 13000.0 pg/mm2, Rmax 49.0 pg/mm2, ka 130791.962 M-1s-1, kd 0.347 1/s) was determined as 5.58.

`CCc1cc(Cl)cc(C(=O)Nc2ccc3c(c2)CNC3)c1`: the pKD turned out to be 5.54 (PRVABC59, Concentration 10.0 uM, Immobilization level 10000.0 pg/mm2, Rmax 7.0 pg/mm2, ka 456970.038 M-1s-1, kd 1.322 1/s); 4.66 (PRVABC59, Concentration 10.0 uM, Immobilization level 12000.0 pg/mm2, Rmax 55.0 pg/mm2, ka 33985.237 M-1s-1, kd 0.743 1/s); 5.2 (PRVABC59, Concentration 10.0 uM, Immobilization level 13000.0 pg/mm2, Rmax 17.0 pg/mm2, ka 179212.289 M-1s-1, kd 1.129 1/s).

Regarding `COc1cc(Br)cc(C(=O)Nc2ccc3c(c2)CNC3)c1`, the pKD is, setting by setting: (PRVABC59, Concentration 10.0 uM, Immobilization level 3900.0 pg/mm2, Rmax 30.0 pg/mm2, ka 1022660.121 M-1s-1, kd 0.519 1/s) 6.29; (PRVABC59, Concentration 10.0 uM, Immobilization level 4900.0 pg/mm2, Rmax 37.0 pg/mm2, ka 628733.109 M-1s-1, kd 0.436 1/s) 6.16; (PRVABC59, Concentration 10.0 uM, Immobilization level 5500.0 pg/mm2, Rmax 32.0 pg/mm2, ka 715576.018 M-1s-1, kd 0.434 1/s) 6.22; (PRVABC59, Concentration 10.0 uM, Immobilization level 10000.0 pg/mm2, Rmax 31.0 pg/mm2, ka 878454.345 M-1s-1, kd 0.618 1/s) 6.15; (PRVABC59, Concentration 10.0 uM, Immobilization level 12000.0 pg/mm2, Rmax 51.0 pg/mm2, ka 505054.059 M-1s-1, kd 0.503 1/s) 6; (PRVABC59, Concentration 10.0 uM, Immobilization level 13000.0 pg/mm2, Rmax 45.0 pg/mm2, ka 775706.649 M-1s-1, kd 0.539 1/s) 6.16.

As for `O=C(Nc1ccc2c(c1)CNC2)c1cc(Br)cc2ccccc12`, the negative logarithm of the KD (pKD) came out at 6.18 (PRVABC59, Concentration 10.0 uM, Immobilization level 10000.0 pg/mm2, Rmax 20.0 pg/mm2, ka 1054680.734 M-1s-1, kd 0.691 1/s); 6.04 (PRVABC59, Concentration 10.0 uM, Immobilization level 12000.0 pg/mm2, Rmax 63.0 pg/mm2, ka 507441.603 M-1s-1, kd 0.463 1/s); 5.72 (PRVABC59, Concentration 10.0 uM, Immobilization level 13000.0 pg/mm2, Rmax 45.0 pg/mm2, ka 357590.388 M-1s-1, kd 0.673 1/s).

On to `O=C(Nc1ccc2c(c1)CNC2)c1cccc2[nH]ncc12`, for which the pKD is 6.19 (PRVABC59, Concentration 10.0 uM, Immobilization level 10000.0 pg/mm2, Rmax 19.0 pg/mm2, ka 1068955.381 M-1s-1, kd 0.689 1/s); 6.39 (PRVABC59, Concentration 10.0 uM, Immobilization level 12000.0 pg/mm2, Rmax 37.0 pg/mm2, ka 703955.922 M-1s-1, kd 0.285 1/s); 6.32 (PRVABC59, Concentration 10.0 uM, Immobilization level 13000.0 pg/mm2, Rmax 29.0 pg/mm2, ka 931164.005 M-1s-1, kd 0.45 1/s).
